One may read the Inhibition as the change of the read-out against control, counted positive when it falls.

We go through 57 compounds from ChEMBL document CHEMBL1157539, “Thousands of chemical starting points for antimalarial lead identification” (Nature, 2010).

Format in all cases: functional
For test [1], the system named is Plasmodium falciparum. As to the kind of experiment: GSK_TCMDC: Inhibition of Plasmodium falciparum 3D7 in whole red blood cells, using parasite LDH activity as an index of growth. Test compounds present at 2uM.
Test [2] has as its system Plasmodium falciparum. As to the kind of experiment: GSK_TCMDC: Inhibition of Plasmodium falciparum Dd2 in whole red blood cells, using parasite LDH activity as an index of growth. Test compounds present at 2uM.
In a further test the test system is HepG2. As to the kind of experiment: GSK_TCMDC: Percent inhibition of human HepG2 cell line. Test compounds present at 10uM.

As to `COCCOc1ccc(Nc2nccc(-c3c(-c4cccc(NC(=O)c5c(F)cccc5F)c4)nn4ccccc34)n2)cc1Cl`, the Inhibition in the test on Plasmodium falciparum [1] came out at 99%; in the test on Plasmodium falciparum [2] it was 97%; in the test on HepG2, 53%.
For `c1ccc2c(CNc3ccnc(NCc4cccc5ccccc45)n3)cccc2c1` the same measures were 99%, 71% and 51%.
As for `Br.Cc1cc(Br)c(OCCCON2C(=N)N=C(N)NC2(C)C)c(Br)c1`, the values for the Inhibition in the test on Plasmodium falciparum [1], in the test with Plasmodium falciparum [2] and in the test with HepG2 were 95%, 97% and 62%, respectively.
As for `Nc1nc(F)nc2nc[nH]c12`, the values for the Inhibition in the test on Plasmodium falciparum [1], in the test with Plasmodium falciparum [2] and with HepG2 were 89%, 25% and 78%, respectively.
On to `Br.C[C@@H](COc1ccc(-c2ccccc2)cc1)CON1C(N)=NC(N)=NC1(C)C`, for which the Inhibition stood at 96% in the test on Plasmodium falciparum [1], 96% in the test with Plasmodium falciparum [2] and 62% in the test on HepG2.
For `O=C(Cc1cccs1)NCC(c1ccccc1Cl)c1c[nH]c2ccccc12` (stereo unspecified), the results for the Inhibition in the test with Plasmodium falciparum [1], in the test on Plasmodium falciparum [2] and with HepG2 were 91%, 56% and 12%, respectively.
In the same order, the values of `O=C(Nc1cccc(-c2ccc(CN3CCC(O)CC3)cc2)c1)c1cccc(Cl)c1.O=C(O)C(F)(F)F` are 96%, 2% and 11%.
For `CCN(CC)CCN(Cc1ccc(-c2ccc(Cl)s2)cc1)C(=O)Cn1c(CCc2cccc(F)c2F)nc(=O)c2ccccc21.O=C(O)C(O)C(O)C(=O)O` the same measures were 96%, 27% and 24%.
For the compound `Cc1cc(Cl)c(Cl)cc1NC(=O)Nc1cccc(C(F)(F)F)c1`, the Inhibition stood at 93% with Plasmodium falciparum [1], 99% with Plasmodium falciparum [2] and 1% in the test on HepG2.
In the same order, the values of `O=C1C2C(c3ccc(Cl)c(Cl)c3)N3CC(OCc4ccccc4)CC3(C(=O)O)C2C(=O)N1c1ccc(Br)cc1` (stereo unspecified) are 100%, 86% and 14%.
For `CC(C)CN1C(=O)c2ccccc2C(C(=O)Nc2cccc(C#N)c2)C1c1cccs1` (stereo unspecified) the same measures were 100%, 100% and 11%.
For `CN1CCN(c2cccc(-c3nnc(-c4cccc(OCC(=O)NCc5ccc(C(F)(F)F)cc5)c4)o3)c2)CC1` the same measures were 98%, 86% and 10%.
In the case of `O=C(/C=C/c1ccccc1)N1CCOC(CCN2CCC(c3ccccc3)CC2)(c2ccc(Cl)c(Cl)c2)C1` (stereo unspecified), the Inhibition with Plasmodium falciparum [1] stood at 89%; in the test with Plasmodium falciparum [2], 63%; with HepG2, 4%.
In the same order, the values of `Cc1cc(Nc2ncc(C#N)c(Nc3ccccc3C(N)=O)n2)ccc1N1CCN(C)CC1.Cl` are 94%, 94% and 99%.
Take `CCN(c1ccccc1)S(=O)(=O)c1ccc(OC)c(NC(=O)c2cccc(C(F)(F)F)c2)c1`: the Inhibition worked out at 90% in the test on Plasmodium falciparum [1], 70% in the test on Plasmodium falciparum [2] and 9% with HepG2.
For `CN(CC1CCC(NC(=O)/C=C/c2ccc(Cl)c(Cl)c2)CC1)C1CCC(c2c[nH]c3ccccc23)CC1` (stereo unspecified) the same measures were 99%, 53% and 53%.
Consider `COc1cc2nc(N3CCC(CNC(=O)c4ccc(C(C)=O)cc4)CC3)nc(N)c2cc1OC.O=C(O)C(F)(F)F`, for which the Inhibition in the test on Plasmodium falciparum [1] came to 96%; in the test on Plasmodium falciparum [2], 15%; in the test on HepG2 it was 10%.
Take `CCN(CC)CCNc1ccc(Nc2ccnc3cc4ccccc4cc23)cc1`: the Inhibition was 100% in the test on Plasmodium falciparum [1], 99% with Plasmodium falciparum [2] and 36% in the test on HepG2.
For `CN(C)CCNc1nccc(N2CCc3ncnc(Nc4ccc(OCc5cccc(F)c5)c(Cl)c4)c3C2)n1`, the Inhibition is reported as 100% in the test on Plasmodium falciparum [1], 97% in the test on Plasmodium falciparum [2] and 65% in the test on HepG2.
For `CC(C)[C@H](NC(=O)NC1CCC(CCN2C3CCC2CC(OC(=O)C(CO)c2ccccc2)C3)CC1)C(O)(c1ccccc1)c1ccccc1` (stereo partly specified) the same measures were 90%, 4% and 17%.
Take `O=C(NCCN1CCOCC1)c1ccc(-c2ccc(CNCCCc3ccccc3)cc2)nc1.O=C(O)C(F)(F)F`: the Inhibition is 97% in the test with Plasmodium falciparum [1], 10% with Plasmodium falciparum [2] and 0% with HepG2.
In the same order, the values of `Clc1ncccc1-c1nc(NCCC(c2ccccc2)c2ccccc2)no1` are 94%, 82% and 12%.
For `Cc1cnc2cc3c(cc2c1N1CCN(C)CC1)NCC3`, the figures for the Inhibition in the test on Plasmodium falciparum [1], in the test with Plasmodium falciparum [2] and with HepG2 were 100%, 69% and 12%, respectively.
Consider `O=C(Nc1ccc(Cl)cc1)c1ccc(CN2CCCN(Cc3cccc(O)c3)CC2)cc1.O=C(O)C(F)(F)F`, for which the Inhibition is given as 100% with Plasmodium falciparum [1], 69% in the test on Plasmodium falciparum [2] and 52% in the test with HepG2.
Consider `Cc1ccc(NC(=S)N2CCCN(CCCCCNC(=O)/C=C/c3ccc(Cl)c(Cl)c3)CC2)cc1Cl`, for which the Inhibition in the test on Plasmodium falciparum [1] was 93%; in the test with Plasmodium falciparum [2], 5%; in the test with HepG2, 14%.
On to `CCCC[C@H](NC(=O)O[C@H](COc1ccc(OCc2ccccc2)cc1)C(C)(C)C)C(=O)C(=O)Nc1cc[nH]n1`, for which the Inhibition in the test with Plasmodium falciparum [1] turned out to be 88%; in the test with Plasmodium falciparum [2], 71%; in the test with HepG2, 21%.
As for `Cc1cc(N(C)C)nc(Nc2ccc(NC(=O)COc3ccccc3)cc2)n1`, the values for the Inhibition in the test on Plasmodium falciparum [1], with Plasmodium falciparum [2] and with HepG2 were 100%, 67% and 15%, respectively.
With `Cl.Cn1nc(C(F)(F)F)cc1-c1ccc(C(=O)Nc2ccc3c(c2)CNCC3(C)C)s1`, the figures for the Inhibition in the test with Plasmodium falciparum [1], with Plasmodium falciparum [2] and with HepG2 were 88%, 36% and 10%, respectively.
For the compound `CCNc1cc(C(=O)N[C@@H](Cc2ccccc2)[C@H](O)CNCCC(C)c2ccccc2)cc(N2CCCC2=O)c1.O=C(O)C(F)(F)F` (stereo partly specified), the values for the Inhibition in the test with Plasmodium falciparum [1], with Plasmodium falciparum [2] and in the test with HepG2 were 99%, 95% and 0%, respectively.
For the compound `O=C(Nc1ccc(Cl)cc1)c1ccc(CN2CCCN(CC3CCCCC3)CC2)cc1.O=C(O)C(F)(F)F`, the Inhibition in the test with Plasmodium falciparum [1] was found to be 92%; in the test with Plasmodium falciparum [2], 42%; with HepG2, 48%.
In the same order, the values of `Cc1c(C(=O)NCc2ccncc2)sc2nc(-c3cccc([N+](=O)[O-])c3)cn12` are 97%, 29% and 18%.
As for `CN(C(=O)/C=C/c1cc(C(F)(F)F)ccc1F)C1CCN(CCCCCNC(=O)/C=C/c2ccc(Cl)c(Cl)c2)C1` (stereo unspecified), the Inhibition is reported as 93% in the test with Plasmodium falciparum [1], 1% in the test with Plasmodium falciparum [2] and 16% in the test on HepG2.
For `O=C(O)C(F)(F)F.O=S(=O)(NCCN1CCCC1)c1ccc(-c2ccc(CNCc3ccc(F)cc3)cc2)cc1F` the same measures were 82%, 21% and 40%.
Consider `CN1CCN(CC2(Nc3nccc(NCCc4cn(C)c5ccccc45)n3)CCCCC2)CC1`, for which the Inhibition is reported as 91% in the test on Plasmodium falciparum [1], 41% with Plasmodium falciparum [2] and 67% in the test on HepG2.
For `CCN(CC)CCN(Cc1ccc(-c2ccc(C(F)(F)F)cc2)cc1)C(=O)Cn1c(CCc2cc(F)cc(F)c2)nc(=O)c2ccccc21.O=C(O)C(O)C(O)C(=O)O` the same measures were 91%, 80% and 30%.
For `CCN(CC)CCCC(C)Nc1cc(C)nc2cc(Cl)ccc12` (stereo unspecified) the same measures were 100%, 7% and 9%.
For `CN(C)CCN(C)Cc1ccc(-c2ccc3c(Nc4ccc(Oc5ccccn5)cc4)ccnc3c2)o1` the same measures were 100%, 100% and 16%.
On to `O=C(NCCN1CCCCC1)N1CCCN(c2ncnc3cc(-c4ccccc4)sc23)CC1.O=C(O)C(F)(F)F`, for which the Inhibition turned out to be 89% in the test on Plasmodium falciparum [1], 80% in the test with Plasmodium falciparum [2] and 2% in the test with HepG2.
Regarding `CCC(C)(C)c1ccc(S(=O)(=O)Nc2ccc(Cl)c(OCCN3CCCCC3)c2)cc1`, the values for the Inhibition with Plasmodium falciparum [1], with Plasmodium falciparum [2] and in the test on HepG2 were 88%, 93% and 100%, respectively.
`CC(Cc1ccc(C(=O)Nc2ccc(CC(C)NCCc3cccc(Cl)c3)cc2)cc1)NCCc1ccc(C(F)(F)F)cc1` (stereo unspecified): the Inhibition amounted to 100% in the test with Plasmodium falciparum [1], 88% in the test with Plasmodium falciparum [2] and 98% in the test on HepG2.
As for `CC(C)CNCc1cccc(-c2cccc(CNC3CCN(Cc4ccccc4)CC3)c2)c1.O=C(O)C(F)(F)F`, the Inhibition in the test with Plasmodium falciparum [1] came out at 100%; with Plasmodium falciparum [2] it was 99%; with HepG2, 32%.
For `CC(=O)Nc1ccc(C(=O)Nc2ccc(-c3cccc(-c4nc5cc(C(F)(F)F)ccc5[nH]4)c3)cc2)cn1` the same measures were 100%, 98% and 29%.
For `CCc1c[nH]c2c(N(c3ccccc3)S(C)(=O)=O)cc(C(=O)N[C@@H](Cc3ccccc3)[C@H](O)CNCc3cccc(C(F)(F)F)c3)cc12.O=CO` the same measures were 93%, 98% and 20%.
In the same order, the values of `Cc1cccc(CNc2nc(C)cc(NCCC(=O)Nc3ccccc3)n2)c1.O=C(O)C(F)(F)F` are 100%, 54% and 15%.
For `Cc1cccc(Nc2nc(N[C@@H]3CCCNC3)nc3cc[nH]c(=O)c23)c1.O=C(O)C(F)(F)F`, the Inhibition with Plasmodium falciparum [1] is listed as 99%; with Plasmodium falciparum [2] it was 98%; with HepG2, 55%.
In the same order, the values of `CN1CCN(c2ccnc3ccc(NC(=O)Nc4cccc(C#N)c4)cc23)CC1` are 99%, 96% and 11%.
As to `N#Cc1ccc(/C=C/C(=O)NCCCCCN2CCN(C(=O)Nc3ccc(Cl)c(C(F)(F)F)c3)CC2)cc1`, the results for the Inhibition in the test with Plasmodium falciparum [1], in the test on Plasmodium falciparum [2] and in the test with HepG2 were 94%, 0% and 42%, respectively.
Regarding `COc1ccc(CNC2Cc3ccccc3C2)cc1-c1ccc(S(=O)(=O)NCCN2CCCC2)cc1.O=C(O)C(F)(F)F`, the Inhibition is 100% with Plasmodium falciparum [1], 61% in the test with Plasmodium falciparum [2] and 40% in the test with HepG2.
In the same order, the values of `CS(=O)(=O)N(c1ccc(F)cc1)c1cc(C(=O)N[C@@H](Cc2ccccc2)[C@H](O)CNCc2cccc(C(F)(F)F)c2)cc(N2CCCC2=O)c1.O=CO` are 91%, 65% and 0%.
For `CCCCCCNC(=N)c1ccc(OCCCCCOc2ccc(C(=N)NCCCCCC)cc2)cc1.Cl` the same measures were 97%, 98% and 55%.
With `O=C(Nc1ccc(-c2cccc(CN3CCC(O)CC3)c2)cc1)c1cccc(Cl)c1.O=C(O)C(F)(F)F`, the Inhibition stood at 94% in the test with Plasmodium falciparum [1], 14% in the test with Plasmodium falciparum [2] and 50% in the test on HepG2.
`CSc1nnc2n(Cc3ccccc3)c(=O)c3c(n12)-c1ccccc1CC31CCCCC1`: the Inhibition in the test on Plasmodium falciparum [1] worked out at 93%; in the test with Plasmodium falciparum [2], 0%; in the test with HepG2, 0%.
On to `O=C(Nc1ccccc1)N(Cc1ccc(-c2cccc(CNCc3ccc4c(c3)OCO4)c2)cc1)C1CCN(Cc2ccccc2)CC1.O=C(O)C(F)(F)F`, for which the Inhibition stood at 100% in the test on Plasmodium falciparum [1], 65% in the test with Plasmodium falciparum [2] and 29% in the test on HepG2.
Regarding `CC[C@]1(C)C[C@@H](NC(=O)NC(=O)c2ccc(OC)cc2)[C@]2(C)[C@H](C)CC[C@]3(CCC(=O)[C@H]32)[C@@H](C)[C@@H]1OC(=O)NC(=O)c1ccc(OC)cc1`, the figures for the Inhibition in the test with Plasmodium falciparum [1], in the test with Plasmodium falciparum [2] and in the test with HepG2 were 100%, 98% and 10%, respectively.
For `CCCCn1c(Sc2ccc(C#N)c([N+](=O)[O-])c2)nnc1-c1ccc(OC)cc1` the same measures were 93%, 61% and 12%.
In the same order, the values of `Cc1cc(C2CCN(CCCCNC(=O)c3ccc(-c4ccc(C(F)(F)F)cc4)cc3)CC2)c(C)cc1OCC(N)=O` are 91%, 44% and 34%.
In the same order, the values of `CCCC(N)C(=O)NC1CCN(c2c(F)c(N)c3c(=O)c(C(=O)O)cn4c3c2Oc2ccccc2-4)C1.Cl` (stereo unspecified) are 98%, 98% and 66%.
